# Laboratory results reported in PubChem BioAssay (NCATS).
# Inconclusive results are not listed. Active and inactive are the calls of the source. Unless noted, the call rests on the fitted dose curve; in most records, active means well fitted curve in the direction sought with a large enough effect; inconclusive means small, poorly fitted or top-dose-only effect, or another doubt; inactive means no such curve, though single readings can be large; an effect the other way counts as inactive or inconclusive.
# Assays:
# [1] = target: Ubiquitin carboxyl-terminal hydrolase 1 (Homo sapiens) (UniProt O94782); assay: Inhibitors of USP1/UAF1: Pilot qHTS (AID 504865); further: potency means the concentration at half of the fitted maximal effect; nearly all actives have a fitted effect of over 35% in size
# Sequence of Ubiquitin carboxyl-terminal hydrolase 1 (Homo sapiens) (O94782 whole entry, looked up): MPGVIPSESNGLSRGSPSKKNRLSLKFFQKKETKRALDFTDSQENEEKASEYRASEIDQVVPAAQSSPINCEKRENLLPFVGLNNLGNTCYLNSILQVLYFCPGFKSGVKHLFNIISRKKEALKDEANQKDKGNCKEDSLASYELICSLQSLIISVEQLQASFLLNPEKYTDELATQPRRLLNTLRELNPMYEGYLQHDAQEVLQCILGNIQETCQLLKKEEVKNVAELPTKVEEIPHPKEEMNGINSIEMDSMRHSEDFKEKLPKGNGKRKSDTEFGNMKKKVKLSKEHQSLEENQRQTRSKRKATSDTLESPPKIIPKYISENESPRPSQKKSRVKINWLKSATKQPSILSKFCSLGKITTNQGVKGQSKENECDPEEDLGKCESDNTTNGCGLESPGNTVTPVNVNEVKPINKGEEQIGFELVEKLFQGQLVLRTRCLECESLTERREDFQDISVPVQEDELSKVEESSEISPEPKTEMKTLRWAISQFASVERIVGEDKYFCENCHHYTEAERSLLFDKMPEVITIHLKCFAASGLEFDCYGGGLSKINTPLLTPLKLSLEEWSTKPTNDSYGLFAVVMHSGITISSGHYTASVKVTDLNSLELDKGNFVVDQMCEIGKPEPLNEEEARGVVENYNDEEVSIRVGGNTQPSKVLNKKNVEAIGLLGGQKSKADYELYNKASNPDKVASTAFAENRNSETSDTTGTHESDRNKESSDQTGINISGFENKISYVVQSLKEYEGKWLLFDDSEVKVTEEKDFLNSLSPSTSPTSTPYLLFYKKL
# How it was run: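 USP1/UAF1 complex (1nM) preincubated with compound 15 min at room temperature, then Ub-Rho substrate (150nM final) added. Fluorescence read kinetically at 480/540 nm, 6 reads every 60 seconds. Buffer: 50mM HEPES pH 7.8, 0.5mM EDTA, 0.1 mg/ml BSA, 1mM TCEP, 0.01% Tween-20.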
# [2] = target: Luciferin 4-monooxygenase (Photinus pyralis) (UniProt P08659); assay: Biochemical firefly luciferase enzyme assay for NPC (AID 624030);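 further: purified P. pyralis luciferase at 10 nM with luciferin and ATP substrate; nearly all actives have a fitted effect of over 70% in size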
# Sequence of Luciferin 4-monooxygenase (Photinus pyralis) (P08659 whole entry, looked up): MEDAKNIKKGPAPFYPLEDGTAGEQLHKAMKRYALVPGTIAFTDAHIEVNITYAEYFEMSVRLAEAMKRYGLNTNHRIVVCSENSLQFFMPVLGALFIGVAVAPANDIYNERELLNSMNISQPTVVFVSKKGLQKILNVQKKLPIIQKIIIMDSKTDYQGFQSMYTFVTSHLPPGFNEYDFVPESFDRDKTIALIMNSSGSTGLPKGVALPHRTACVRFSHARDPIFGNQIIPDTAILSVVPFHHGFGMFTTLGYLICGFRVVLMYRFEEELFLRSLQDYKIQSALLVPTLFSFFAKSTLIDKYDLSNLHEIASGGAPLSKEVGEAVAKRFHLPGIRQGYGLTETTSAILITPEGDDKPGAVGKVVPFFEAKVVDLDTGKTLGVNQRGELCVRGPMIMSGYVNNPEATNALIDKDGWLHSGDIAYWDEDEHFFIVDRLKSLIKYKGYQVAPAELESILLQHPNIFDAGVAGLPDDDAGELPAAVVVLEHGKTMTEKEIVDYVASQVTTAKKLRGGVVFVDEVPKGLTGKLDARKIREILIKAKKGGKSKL
# How it was run: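 Purified P. pyralis luciferase at 10 nM in 50 mM Tris Acetate (final), luminescence read within 5 minutes of enzyme addition to compounds. Activity normalised to PTC124 versus DMSO; concentration-response curves classed by r2, magnitude and activity.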
# [3] = S16 Schwann cell viability assay (CellTiter-Glo assay) (AID 624031); further: potency means the concentration at half of the fitted maximal effect; nearly all actives have a fitted effect of over 70% in size
# How it was run: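 Concentration-effect curves come from CellTiter-Glo luminescence of S16 rat Schwann cells after 24 h compound exposure. Each reading was normalized to DMSO wells (0%) and wells without cells, and curves were ranked by r2 and response magnitude.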
# [4] = S16 Schwann cell PMP22 intronic element firefly luciferase assay (AID 624032); further: potency means the concentration at half of the fitted maximal effect; nearly all actives have a fitted effect of over 30% in size
# How it was run: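 Rat S16 Schwann cells stably carrying firefly luciferase driven by a PMP22 intronic element, in 10% FBS, treated 24 h at 37 C. ONE-Glo luminescence normalized to PTC124 control and DMSO (0%); curves classed by r2, magnitude and activity.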
# [5] = S16 Schwann cell PMP22 intronic element beta-lactamase assay (AID 624044; calls by dose curve; further: potency means the concentration at half of the fitted maximal effect; nearly all actives have a fitted effect of over 15% in size)
# How it was run: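 Rat S16 Schwann cells with beta-Lac driven by a PMP22 intronic element, compound-treated 24 h at 37 °C. LiveBLAzer FRET B/G read: 460 nm normalized to potassium clavulanate vs DMSO; 535 nm FRET as viability; concentration-effect curves classified.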
# [6] = qHTS Assay for Identifying Gametocytocidal Compounds (AID 743244); further: potency means the concentration at half of the fitted maximal effect; conditions: P. falciparum 3D7 stage III-V gametocytes, alamarBlue, 72 h; max response: stronger effect = lower value
# How it was run: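 Using 20,000 stage III–V 3D7 gametocytes per well, compounds were incubated 72 h under 37 °C/5% CO2. Viability was then assessed by 24 h alamarBlue reduction, measured fluorometrically at 525/598 nm.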
# 3D7 = assay: qHTS profiling for inhibitors of Plasmodium falciparum proliferation (AID 504749); further: potency means the concentration at half of the fitted maximal effect; nearly all actives have a fitted effect of over 60% in size; conditions: P. falciparum in erythrocytes, SYBR Green DNA, 72 h; series mostly up to 28.7 µM
# How it was run: (§1)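 P. falciparum-infected erythrocytes (0.3% parasitemia, 2.5% hematocrit) incubated with compound 72 h at 37 C, 5% CO2. Parasite DNA detected by SYBR Green after lysis, overnight at room temperature; normalised to 0.29 uM artemisinin and DMSO.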
# 7G8 = assay: as above; conditions: P. falciparum in erythrocytes, SYBR Green DNA, 72 h; series mostly up to 28.7 µM
# How it was run: as §1
# AA1029 = assay: as above; conditions: P. falciparum in erythrocytes, SYBR Green DNA, 72 h; series mostly up to 28.7 µM
# How it was run: as §1
# AS120 = assay: as above; conditions: P. falciparum in erythrocytes, SYBR Green DNA, 72 h; series mostly up to 28.7 µM
# How it was run: as §1
# ATS189 = assay: as above; conditions: P. falciparum in erythrocytes, SYBR Green DNA, 72 h; series mostly up to 28.7 µM
# How it was run: as §1
# ATS95 = assay: as above; conditions: P. falciparum in erythrocytes, SYBR Green DNA, 72 h; series mostly up to 28.7 µM
# How it was run: as §1
# C2A = assay: as above; conditions: P. falciparum in erythrocytes, SYBR Green DNA, 72 h; series mostly up to 28.7 µM
# How it was run: as §1
# CP185 = assay: as above; conditions: P. falciparum in erythrocytes, SYBR Green DNA, 72 h; series mostly up to 28.7 µM
# How it was run: as §1
# CP191 = assay: as above; conditions: P. falciparum in erythrocytes, SYBR Green DNA, 72 h; series mostly up to 28.7 µM
# How it was run: as §1
# CP192 = assay: as above; conditions: P. falciparum in erythrocytes, SYBR Green DNA, 72 h; series mostly up to 28.7 µM
# How it was run: as §1
# CP194 = assay: as above; conditions: P. falciparum in erythrocytes, SYBR Green DNA, 72 h; series mostly up to 28.7 µM
# How it was run: as §1
# CP201 = assay: as above; conditions: P. falciparum in erythrocytes, SYBR Green DNA, 72 h; series mostly up to 28.7 µM
# How it was run: as §1
# CP203 = assay: as above; conditions: P. falciparum in erythrocytes, SYBR Green DNA, 72 h; series mostly up to 28.7 µM
# How it was run: as §1
# CP211 = assay: as above; conditions: P. falciparum in erythrocytes, SYBR Green DNA, 72 h; series mostly up to 28.7 µM
# How it was run: as §1
# CP215 = assay: as above; conditions: P. falciparum in erythrocytes, SYBR Green DNA, 72 h; series mostly up to 28.7 µM
# How it was run: as §1
# CP217 = assay: as above; conditions: P. falciparum in erythrocytes, SYBR Green DNA, 72 h; series mostly up to 28.7 µM
# How it was run: as §1
# CP237 = assay: as above; conditions: P. falciparum in erythrocytes, SYBR Green DNA, 72 h; series mostly up to 28.7 µM
# How it was run: as §1
# CP238 = assay: as above; conditions: P. falciparum in erythrocytes, SYBR Green DNA, 72 h; series mostly up to 28.7 µM
# How it was run: as §1
# CP247 = assay: as above; conditions: P. falciparum in erythrocytes, SYBR Green DNA, 72 h; series mostly up to 28.7 µM
# How it was run: as §1
# CP250 = assay: as above; conditions: P. falciparum in erythrocytes, SYBR Green DNA, 72 h; series mostly up to 28.7 µM
# How it was run: as §1
# CP252 = assay: as above; conditions: P. falciparum in erythrocytes, SYBR Green DNA, 72 h; series mostly up to 28.7 µM
# How it was run: as §1
# CP256 = assay: as above; conditions: P. falciparum in erythrocytes, SYBR Green DNA, 72 h; series mostly up to 28.7 µM
# How it was run: as §1
# CP260 = assay: as above; conditions: P. falciparum in erythrocytes, SYBR Green DNA, 72 h; series mostly up to 28.7 µM
# How it was run: as §1
# CP262 = assay: as above; conditions: P. falciparum in erythrocytes, SYBR Green DNA, 72 h; series mostly up to 28.7 µM
# How it was run: as §1
# CP265 = assay: as above; conditions: P. falciparum in erythrocytes, SYBR Green DNA, 72 h; series mostly up to 28.7 µM
# How it was run: as §1
# CP266 = assay: as above; conditions: P. falciparum in erythrocytes, SYBR Green DNA, 72 h; series mostly up to 28.7 µM
# How it was run: as §1
# CP268 = assay: as above; conditions: P. falciparum in erythrocytes, SYBR Green DNA, 72 h; series mostly up to 28.7 µM
# How it was run: as §1
structure (smiles),measurement,setting,value
CCCCCCCCCC[N+](C)(C)CCCCCCCCCC,Potency,[1],31.6 µM (active)
same,Potency,[2],inactive
same,Potency,[3],18.1 µM (active)
same,Potency,[4],16.1 µM (active)
same,Potency,[5],25.1 µM (active)
same,Potency,[6],7.94 µM (active)
same,Potency,3D7,2 µM (active)
same,Potency,7G8,2 µM (active)
same,Potency,AA1029,7.08 µM (active)
same,Potency,AS120,6.31 µM (active)
same,Potency,ATS189,7.08 µM (active)
same,Potency,ATS95,6.31 µM (active)
same,Potency,C2A,4.47 µM (active)
same,Potency,CP185,4.47 µM (active)
same,Potency,CP191,3.98 µM (active)
same,Potency,CP192,4.78 µM (active)
same,Potency,CP194,6.75 µM (active)
same,Potency,CP201,9.53 µM (active)
same,Potency,CP203,6.75 µM (active)
same,Potency,CP211,9.53 µM (active)
same,Potency,CP215,8.49 µM (active)
same,Potency,CP217,4.47 µM (active)
same,Potency,CP237,7.08 µM (active)
same,Potency,CP238,5.62 µM (active)
same,Potency,CP247,4.47 µM (active)
same,Potency,CP250,4.47 µM (active)
same,Potency,CP252,7.08 µM (active)
same,Potency,CP256,4.47 µM (active)
same,Potency,CP260,3.98 µM (active)
same,Potency,CP262,5.36 µM (active)
same,Potency,CP265,5.01 µM (active)
same,Potency,CP266,6.75 µM (active)
same,Potency,CP268,6.01 µM (active)
